KB-V1 cytotox = qHTS assay for MDR1-selective chemotherapeutics: Primary screen using the drug-selected MDR subline cells KB-V1; Potency, µM (highest dose often 46.1 µM), usual class: cytotoxic; KB-V1 MDR cells viability, CellTiter-Glo, 72 h; actives 3.4% (n = 400,000); also: nearly all actives have a fitted effect of over 60% in size
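Luminescent ATP read-out (CellTiter-Glo, 10 min) measures survival of drug-selected KB-V1 MDR cells after 72 h, 37 degrees C compound exposure. Medium: phenol-red-free DMEM, 10% FBS. Values from fitted concentration-response curves.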
HT1080-NT tox = qHTS for induction of synthetic lethality in tumor cells producing 2HG: qHTS for the HT-1080-NT fibrosarcoma cell line. HT-1080-NT fibrosarcoma viability, CellTiter-Glo ATP luminescence, 48 h. Potency, µM (top dose mostly 46.1 µM), most hits filed as cytotoxic. actives 1.6% (n = 360,000);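 also: NT is the 2HG producing partner of a matched IDH1 knockdown line; nearly all actives have a fitted effect of over 55% in size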
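Luminescent CellTiter-Glo readout after 48 hours of compound exposure at 37 degrees C defined viability of HT-1080-NT cells. Activity was normalized to DMSO wells and cell-free media wells; concentration-response curves were fitted and assigned curve classes.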
IL-1B inflam inh = qHTS for Inhibitors of Inflammasome Signaling: IL-1-beta AlphaLISA Primary Screen | THP-1 LPS/ATP IL-1B secretion, AlphaLISA, 16 h; stronger effect = lower value | activity change, % at 57.5 µM | actives 4.7% (n = 360,000); in the data active = activity change below about -50%; inconclusive = mostly about -30% to -49%
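Secreted IL-1B measured by AlphaLISA bead assay after 16 h compound exposure of THP-1 cells; compounds (final up to 57.5 uM) added 1 h before LPS (250 ng/mL) and ATP (1.25 mM) stimulation; lower signal means less secretion.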
KB-3-1 cytotox = qHTS assay for MDR1-selective chemotherapeutics: Primary screen using the parental adenocarcinoma cell KB-3-1; KB-3-1 viability, CellTiter-Glo ATP luminescence, 72 h; actives 1.4% (n = 400,000); Potency, µM (highest dose often 46.1 µM), most hits filed as cytotoxic; also: nearly all actives have a fitted effect of over 60% in size
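Here the drug-naive KB-3-1 line serves as comparator for MDR sub-line selectivity; cells received compound titrations, 72 h at 37 °C, then CellTiter-Glo readout.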
HT1080 IDH1KD tx = qHTS for induction of synthetic lethality in tumor cells producing 2HG: qHTS for the HT-1080-IDH1KD cell line; Potency, µM (titrated, usually from 46.1 µM), usual class: cytotoxic; HT-1080 IDH1 knockdown viability, ATP luminescence, 48 h; AID 686971, 2013; actives 2% (n = 360,000)
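Knockdown cells (IDH1KD HT-1080) received compounds 2 h after plating at 750 cells/well and were kept 48 h at 37 °C in 5% FBS RPMI. A CellTiter-Glo luminescence read gave % activity for curve fitting.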
Of the large screens only hits and unclear results are named; the others gave an inactive call. Rows were chosen to be rich in hits. Some 8.8% of all compounds tested hit in one or more screens of this group. Unless noted, calls follow the shape of the dose curve; as a rule, active = well fitted curve in the direction sought with a large enough effect; inconclusive = small, poorly fitted or top-dose-only effect, or another doubt; inactive = no such curve, though single readings can be large; an effect the other way counts as inactive or inconclusive.

CC(C)N1C(=O)/C(=C/c2nc3ccccc3c(=O)n2-c2ccccc2)c2ccccc21	KB-V1 cytotox inconclusive, IL-1B inflam inh -95.5, KB-3-1 cytotox inconclusive, HT1080 IDH1KD tx inconclusive
O=C(CNC(=O)c1ccc(Br)o1)NCc1ccc(F)cc1	none
COc1cc2c(cc1OC)C(C)N(C(=O)Nc1ccc(F)cc1)CC2 (stereo not drawn)	KB-V1 cytotox 12µM, HT1080-NT tox inconclusive, KB-3-1 cytotox 13µM, HT1080 IDH1KD tx inconclusive
CC(C)N1C(=O)/C(=C\c2nc3ccccc3c(=O)n2-c2ccccc2)c2ccccc21	KB-V1 cytotox inconclusive, HT1080-NT tox inconclusive, IL-1B inflam inh -106.3, KB-3-1 cytotox inconclusive, HT1080 IDH1KD tx inconclusive
COc1cccc(/C=C/C(=O)OCC(=O)Nc2cccc(S(=O)(=O)NC3=NCCCCC3)c2)c1	IL-1B inflam inh inconclusive
CCn1nnnc1SCC(=O)N1CCCCC1	none
O=C(Nc1cccc(/C=C/c2nc3ccccc3c(=O)[nH]2)c1)c1ccccc1Cl	HT1080-NT tox inconclusive, IL-1B inflam inh -52, KB-3-1 cytotox inconclusive, HT1080 IDH1KD tx inconclusive
O=C(NCCc1ccc(Cl)cc1)c1cnc2sc(N3CCOCC3)nn2c1=O	KB-V1 cytotox inconclusive (no result: HT1080-NT tox, IL-1B inflam inh, HT1080 IDH1KD tx)
CC(CNC(=O)c1cnn(-c2ccc(F)cc2)c1-n1cccc1)c1ccccc1 (stereo not drawn)	KB-V1 cytotox 20.6µM, KB-3-1 cytotox inconclusive (no result: HT1080-NT tox, IL-1B inflam inh, HT1080 IDH1KD tx)
CCN(CC)CCNC(=S)Nc1ccc2nc(N3CCOCC3)cc(C)c2c1	IL-1B inflam inh inconclusive
Cc1c(C(=O)Nc2cccc(F)c2)cnn1-c1ccccc1	KB-V1 cytotox inconclusive
COc1ccc(S(=O)(=O)N2CCSC2C)cc1C (stereo not drawn)	none
Cc1ccsc1C(=O)N1CCC1(C)C(=O)NS(=O)(=O)c1ccccc1C(F)(F)F (stereo not drawn)	HT1080-NT tox inconclusive
CC1(C(=O)Nc2ccc3c(c2)OCO3)CCN1C(=O)Cc1ccc(-c2ccccc2)cc1 (stereo not drawn)	KB-V1 cytotox 3.26µM, HT1080-NT tox inconclusive, KB-3-1 cytotox 11.6µM, HT1080 IDH1KD tx inconclusive
CCCCNC(=O)N1CCc2ccccc2C1	none
CC1(C)Cc2ccccc2-c2nnc(SCC(=O)N3CCc4ccccc43)n21	KB-V1 cytotox 4.1µM, HT1080 IDH1KD tx inconclusive
CCc1cccc(CC)c1NC(=O)CSc1nc2ccc(N3C(=O)C4C5C=CC(C5)C4C3=O)cc2s1 (stereo not drawn)	KB-V1 cytotox 2.6µM, KB-3-1 cytotox inconclusive, HT1080 IDH1KD tx inconclusive
Cc1cc(NC(=O)CSc2nc3c(sc4ccccc43)c(=O)n2CCCN2CCOCC2)n[nH]1	KB-3-1 cytotox 13µM
CC[C@@]1(c2ccccc2C)C(=O)N(C(=O)OC)N1C(=O)OC	KB-V1 cytotox inconclusive, IL-1B inflam inh -58
C=C1C(=O)OC2CC1C(O)CC(C)=CCCC(C)=CC(O)CC2C (stereo not drawn)	KB-V1 cytotox inconclusive, HT1080-NT tox 15µM, IL-1B inflam inh -103, KB-3-1 cytotox inconclusive, HT1080 IDH1KD tx 7.3µM
CC(=O)N1c2ccc(S(=O)(=O)N3CCCC(C(=O)N4CCCC(C)C4)C3)cc2CC1C (stereo not drawn)	none
COc1ccc(NC(=O)Nc2nnc(-c3cccs3)s2)cc1	none
CCN(CC(=O)NCc1ccc(F)cc1)Cc1nc2ccccc2c(=O)[nH]1	none
Cn1c(O)c(N=NC(=O)c2ccccc2O)c2ccccc21	KB-V1 cytotox 16.4µM, HT1080 IDH1KD tx inconclusive
CCn1c(=O)n(CC2CCC(C(=O)NC(C)C)CC2)c(=O)c2sccc21 (stereo not drawn)	KB-V1 cytotox inconclusive (no result: HT1080-NT tox, IL-1B inflam inh, HT1080 IDH1KD tx)
Cc1ccc(N=C2NC(=O)/C(=C/c3cccn3C)S2)cc1C	KB-V1 cytotox inconclusive, KB-3-1 cytotox inconclusive
CC(C)(C)c1cc(NC(=O)c2cccs2)no1	IL-1B inflam inh -51
O=c1[nH]c(/C=C/c2ccc(Br)cc2)nc2ccccc12	none
COCCCn1c(=O)c2sccc2n2c(CCCC(=O)NCc3ccc(OC)cc3)nnc12	none
CCSc1nc(N)c(C#N)c(-c2ccccc2Cl)c1C#N	KB-V1 cytotox 21µM, HT1080 IDH1KD tx inconclusive
Cc1cc(C=C2C(=O)c3ccccc3C2=O)c(C)n1-c1ccccc1	none
O=C(c1ccc2c3n(nc2c1)-c1ccccc1CO3)N1CCOCC1	KB-V1 cytotox inconclusive, HT1080-NT tox 8.2µM, KB-3-1 cytotox 7.3µM, HT1080 IDH1KD tx 23µM
CCOCCCNC(=O)C(NC(=O)Cc1cccs1)c1ccc(OC)cc1 (stereo not drawn)	none
CC(=O)c1c(C)[nH]c(C(=O)OCC(=O)Nc2ccccc2Cl)c1C	KB-V1 cytotox 4.6µM, KB-3-1 cytotox 21µM
CCOC(=O)/C(=N\Nc1ccccc1)S(=O)(=O)c1ccccc1	none
CC(C)(C)c1ccc(-c2cc(-c3ccccc3O)[nH]n2)cc1	KB-V1 cytotox inconclusive, HT1080-NT tox inconclusive, IL-1B inflam inh -98.6, KB-3-1 cytotox inconclusive, HT1080 IDH1KD tx 14.6µM
C#CCOCCOCCOCCNc1nc(N2CCN(C(=O)[C@H](CCCCN)n3cc(CN)nn3)CC2)nc(N2CCN(C(=O)[C@H](CCCN=C(N)N)n3cc(C(N)[C@H](C)CC)nn3)CC2)n1 (stereo partly drawn)	none
O=C(N/N=C/c1ccc(F)cc1)c1cc(-c2ccco2)nc2ccccc12	KB-V1 cytotox inconclusive, HT1080-NT tox inconclusive, KB-3-1 cytotox inconclusive, HT1080 IDH1KD tx 16µM
CC(C)(C)OC(=O)N[C@@H](Cc1ccccc1)c1nnc(SCC(N)=O)o1	none
O=C1N=C(N2CCCCC2)S/C1=C\c1ccncc1	IL-1B inflam inh -52.0
COC(=O)C[C@H]1c2cc(C(F)(F)F)ccc2S(=O)(=O)N1Cc1ccccc1OC	KB-V1 cytotox inconclusive
Brc1ccc(Cn2c(-c3cncs3)nc3ccccc32)cc1	KB-V1 cytotox 16.4µM
COC(=O)N1C(=O)[C@](c2ccccc2)(C(C)C)N1C(=O)OC	IL-1B inflam inh -92
Cc1cc(C)nc(/N=C(\N)Nc2ccc(C(C)C)cc2)n1	KB-V1 cytotox inconclusive, HT1080-NT tox inconclusive, IL-1B inflam inh -99.2, HT1080 IDH1KD tx inconclusive
NNC(=O)/C(=N/Nc1ccccc1)S(=O)(=O)c1ccc(Cl)cc1	HT1080-NT tox inconclusive, KB-3-1 cytotox 18µM, HT1080 IDH1KD tx inconclusive
COC(=O)c1ccccc1OCC(=O)NC1CCCCC1	KB-V1 cytotox inconclusive
Cc1cc2ccccn2c1C(=O)c1cccc([N+](=O)[O-])c1	KB-V1 cytotox inconclusive, KB-3-1 cytotox inconclusive, HT1080 IDH1KD tx inconclusive
CCN(CC)S(=O)(=O)c1ccc2c(c1)N(CC(=O)NCCCN1CCN(c3cc(C)ccc3C)CC1)C(=O)CO2	KB-V1 cytotox inconclusive (no result: HT1080-NT tox, IL-1B inflam inh, HT1080 IDH1KD tx)
Cc1cc(C)n2nc(C(=O)OCCOc3ccc(F)cc3)nc2n1	IL-1B inflam inh -50
O=C(C[n+]1cc(-c2ccc(Cl)cc2)n2c1CCC2)N1c2ccccc2Sc2ccccc21	IL-1B inflam inh -57.1
O=C(Nc1ccc(Cl)cn1)c1cccc(S(=O)(=O)N2CCCCCC2)c1	KB-V1 cytotox inconclusive, KB-3-1 cytotox inconclusive
CC(C)COc1ccccc1C1CC(=O)Nc2cc3c(cc21)OCO3 (stereo not drawn)	KB-V1 cytotox inconclusive, KB-3-1 cytotox 6.5µM (no result: HT1080-NT tox, IL-1B inflam inh, HT1080 IDH1KD tx)
CCC1(c2ccc(F)cc2)NC(=O)N(CC(=O)Nc2ccc(S(N)(=O)=O)cc2)C1=O (stereo not drawn)	none
